Laboratory results reported in PubChem BioAssay (Tox21).
Inconclusive results are not listed. Active and inactive are the calls of the source. Unless noted, calls come from the whole dose curve; as a rule, active = well fitted curve in the direction sought with a large enough effect in the repeat runs; inconclusive = weak or mixed curves; inactive = no such curve, though single readings can be large; an effect the other way counts as inactive or inconclusive.

Columns and labels:
[1] = qHTS assay for small molecules that induce genotoxicity in human embryonic kidney cells expressing luciferase-tagged ATAD5 (AID 651632); note: nearly all actives have a fitted effect of over 15% in size
In short: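 HEK293T cells carrying luciferase-tagged ATAD5 were given compound or DMSO vehicle and incubated 16 hr at 37C, 5% CO2. Luciferase activity was read after 30 min at room temperature with Amplite; a rise signals genotoxic stress.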

[2] = qHTS assay for small molecule agonists of the p53 signaling pathway - cell viability (AID 651633; calls by dose curve;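 note: p53RE-bla HCT reporter cells with a stable beta-lactamase p53 reporter; nearly all actives have a fitted effect of over 30% in size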)
In short: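 p53RE-bla cells, seeded at 4,000 per well and rested 5 h at 37 C/5% CO2, received compounds in DMSO for 16 h at 37 C. CellTiter-Glo was then added, and luminescence was read after 30 min at room temperature to gauge cytotoxicity.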

[3] = qHTS assay for small molecules that induce genotoxicity in human embryonic kidney cells expressing luciferase-tagged ATAD5 - cell viability (AID 651634; calls by dose curve; note: nearly all actives have a fitted effect of over 25% in size)
In short: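 HEK293T cells carrying luciferase-tagged ATAD5, 2,000 cells/well, exposed to compound for 15.5 hr at 37C. Viability read as live-cell protease activity by CellTiter-Fluor fluorescence after 30 min at 37C.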

[4] = qHTS assay for small molecule disruptors of the mitochondrial membrane potential - cell viability (AID 720634; calls by dose curve;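 note: human HepG2 liver cancer cells; nearly all actives have a fitted effect of over 20% in size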)
In short: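 HepG2 cells, 2,000 per well, attached overnight, then treated 1 hr at 37 C, 5% CO2. Viability read as ATP by CellTiter-Glo luminescence after 30 min at room temperature. Read in the same wells as the m-MPI membrane-potential dye assay.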

[5] = qHTS assay to test for compound auto fluorescence at 590 nm (red) in HepG2 cells (AID 720674)
In short: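 Compound auto-fluorescence is scored relative to Rose Bengal sodium, measured at 540/590 nm in live HepG2 cultures after 1 hr compound contact (37 C, 5% CO2).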

[6] = qHTS assay to test for compound auto fluorescence at 535 nm (green) in HepG2 cells (AID 720675)
[7] = qHTS assay to test for compound auto fluorescence at 460 nm (blue) in HEK293 cells (AID 720678)
In short: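 Auto fluorescence in the blue band was quantified as triamterene equivalency. HEK293 cells were seeded at 2,000/well, dosed after a 4-5 hr attachment, and kept overnight at 37C before the 405/460 nm reading.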

[8] = qHTS assay to test for compound auto fluorescence at 535 nm (green) in HEK293 cells (AID 720680)
[9] = qHTS assay to test for compound auto fluorescence at 460 nm (blue) in HEK293 cell free culture (AID 720681)
In short: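 Test compounds were pinned into cell-free culture medium (DMEM with 10% FBS) and fluorescence was read directly at Ex/Em 405/460 nm. Signals were expressed as fluorescence equivalents of triamterene, with DMSO vehicle as control.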

[10] = qHTS assay to test for compound auto fluorescence at 535 nm (green) in HEK293 cell free culture (AID 720682)
In short: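 No cells present: wells hold DMEM supplemented with 10% FBS, into which compound or vehicle is pinned. Green emission is then recorded (485 nm excitation, 535 nm emission) and scaled to fluorescein.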

[11] = qHTS assay to test for compound auto fluorescence at 590 nm (red) in HEK293 cell free culture (AID 720683)
In short: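 Tox21 10K library compounds were pinned into cell-free DMEM with 10% FBS and fluorescence was read at excitation 540 nm. Activity is expressed as Rose Bengal sodium equivalency.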

[12] = qHTS assay to test for compound auto fluorescence at 590 nm (red) in HepG2 cell free culture (AID 720684)
In short: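 Red fluorescence (540 nm excitation, 590 nm emission) was measured after compound transfer into cell-free MEM supplemented with 10% FBS. Values are equivalencies against Rose Bengal sodium.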

[13] = qHTS assay to test for compound auto fluorescence at 460 nm (blue) in HepG2 cell free culture (AID 720685)
In short: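 Compound (23 nL) or DMSO pinned into cell-free MEM with 10% FBS; blue fluorescence read at 405/460 nm excitation/emission, expressed as auto-fluorescence equivalency to triamterene.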

[14] = qHTS assay to test for compound auto fluorescence at 535 nm (green) in HepG2 cell free culture (AID 720686)
[15] = qHTS assay to test for compound auto fluorescence at 460 nm (blue) in HepG2 cells (AID 720687)
In short: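 Cells (2,000/well in MEM with 10% FBS) attached overnight at 37 C, then were exposed to compound or DMSO for 1 hr at 37 C, 5% CO2. Fluorescence read at Ex/Em 405/460 nm, expressed as triamterene-equivalent signal.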

[16] = biological target: Glucocorticoid receptor (Homo sapiens) (UniProt P04150); experiment: qHTS assay to identify small molecule agonists of the glucocorticoid receptor (GR) signaling pathway (AID 720691; active = well fitted activation curve with a large enough effect in the signal ratio in the repeat runs, not every such curve was filed as active; the % refers to the signal ratio); conditions: GR-bla HeLa, beta-lactamase reporter ratio, 18 h; activation: at 62.4 µM (top of the series)
Chain of Glucocorticoid receptor (Homo sapiens) (P04150 whole entry, looked up): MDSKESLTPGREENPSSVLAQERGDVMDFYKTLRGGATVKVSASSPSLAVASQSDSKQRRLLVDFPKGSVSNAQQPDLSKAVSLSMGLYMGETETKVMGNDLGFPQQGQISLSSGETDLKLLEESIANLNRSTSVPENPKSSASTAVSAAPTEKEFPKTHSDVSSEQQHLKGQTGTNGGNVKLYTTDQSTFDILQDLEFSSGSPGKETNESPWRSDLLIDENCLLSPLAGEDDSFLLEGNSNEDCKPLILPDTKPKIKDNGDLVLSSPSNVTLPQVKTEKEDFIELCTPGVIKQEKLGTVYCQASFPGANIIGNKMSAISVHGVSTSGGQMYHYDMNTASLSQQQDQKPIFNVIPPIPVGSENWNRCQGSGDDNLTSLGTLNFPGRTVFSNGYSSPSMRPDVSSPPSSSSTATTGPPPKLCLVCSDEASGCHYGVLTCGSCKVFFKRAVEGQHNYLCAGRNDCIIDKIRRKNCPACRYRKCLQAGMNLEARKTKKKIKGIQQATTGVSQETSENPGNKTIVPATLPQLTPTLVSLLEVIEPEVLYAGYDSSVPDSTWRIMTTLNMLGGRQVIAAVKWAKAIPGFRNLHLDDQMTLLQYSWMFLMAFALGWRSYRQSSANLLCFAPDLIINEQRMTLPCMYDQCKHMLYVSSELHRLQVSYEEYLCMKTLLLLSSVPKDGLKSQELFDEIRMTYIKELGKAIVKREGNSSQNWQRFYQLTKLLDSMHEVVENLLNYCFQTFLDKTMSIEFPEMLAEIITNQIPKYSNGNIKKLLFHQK
In short: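 GR-bla HeLa cells carrying a GRE-driven beta-lactamase reporter, exposed to compounds for 18 h at 37 C. Reporter activation read as fluorescence after 2 h with LiveBLAzer B/G FRET substrate at room temperature.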

[17] = qHTS assay for small molecule disruptors of the mitochondrial membrane potential (AID 720635)
In short: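 HepG2 cells (2,000/well) attached overnight at 37C, then took compound for 1 hr at 37C, 5% CO2. Mito-MPS dye was added for 30 min; fluorescence was read at 490/535 nm (monomers) and 540/590 nm (aggregates).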

[18] = qHTS assay to test for compound auto fluorescence at 590 nm (red) in HEK293 cells (AID 720679)
In short: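 Autofluorescence equivalency to Rose Bengal sodium, 540/590nm, in HEK293 cells exposed overnight to 23 nL compound per well.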

[19] = biological target: Glucocorticoid receptor (Homo sapiens) (UniProt P04150); experiment: qHTS assay to identify small molecule antagonists of the glucocorticoid receptor (GR) signaling pathway (AID 720692; active = well fitted inhibition curve with a large enough effect in the signal ratio in the repeat runs, not every such curve was filed as active; the % refers to the signal ratio)
In short: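 GR-bla HeLa cells carrying a GRE-driven beta-lactamase reporter received compound after 4 h plating, then dexamethasone (5 nM final). After 18 h at 37C, the FRET substrate was loaded for 2 h at room temperature and fluorescence read.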

Measured: Potency

OCC(CO)(CBr)CBr
inactive: [1] | [2] | [3] | [4] | [5] | [6] | [7] | [8] | [9] | [10] | [11] | [12] | [13] | [14] | [15] | [16]

CC(C)c1ccc(S(=O)(=O)O)cc1
inactive: [1] | [2] | [3] | [4] | [17] | [5] | [6] | [7] | [18] | [8] | [9] | [10] | [11] | [12] | [13] | [14]

COS(C)(=O)=O
inactive: [1] | [2] | [4] | [5] | [6] | [7] | [8] | [9] | [10] | [11] | [12] | [14] | [15] | [16] | [19]

O=C(O)CCCCCCCCCCC(=O)O
inactive: [1] | [2] | [4] | [17] | [5] | [6] | [7] | [18] | [8] | [9] | [10] | [11] | [12] | [13] | [14] | [15] | [16] | [19]

CCCCCC/C(C=O)=C\c1ccccc1
inactive: [1] | [2] | [3] | [4] | [17] | [5] | [6] | [8] | [9] | [10] | [11] | [12] | [13] | [14] | [16] | [19]

CCc1ccc(CCOc2ccc(CC3SC(=O)NC3=O)cc2)nc1 (stereo not drawn)
inactive: [1] | [2] | [3] | [4] | [5] | [6] | [8] | [9] | [10] | [11] | [12] | [14] | [15] | [16]

C#C[C@]1(O)CC[C@H]2[C@@H]3CCC4=CC(=O)CC[C@@H]4[C@H]3CC[C@@]21C
inactive: [1] | [3] | [4] | [5] | [6] | [7] | [18] | [8] | [9] | [10] | [11] | [12] | [13] | [14] | [16]

Cc1cccnc1
inactive: [1] | [2] | [4] | [5] | [6] | [7] | [8] | [9] | [10] | [11] | [12] | [13] | [14] | [15]

CCN(CC)c1ccc(C(=O)c2ccccc2C(=O)O)c(O)c1
inactive: [1] | [2] | [3] | [4] | [5] | [6] | [18] | [8] | [9] | [10] | [11] | [12] | [13] | [14] | [15] | [16] | [19]

O=C(O)[C@H](O)[C@@H](O)[C@H](O)[C@H](O)CO
inactive: [1] | [3] | [4] | [5] | [6] | [8] | [9] | [10] | [11] | [12] | [13] | [14] | [15]

Cc1occc(=O)c1O
inactive: [1] | [2] | [3] | [4] | [5] | [6] | [7] | [18] | [8] | [9] | [10] | [11] | [12] | [14]

O=[N+]([O-])c1ccc(/C=C/c2ccc([N+](=O)[O-])cc2S(=O)(=O)O)c(S(=O)(=O)O)c1
inactive: [1] | [2] | [3] | [4] | [17] | [5] | [6] | [7] | [8] | [9] | [10] | [11] | [12] | [14] | [16]
